# Only a selection was taken, and hits are over-represented in it overall.
# Dicer inh = blocks human Dicer maturation of pre-miR-21 | Q9UPY3 | cat-ELCCA pre-miR-21 Dicer processing, chemiluminescence; stronger effect = higher value | z-score at 25 µM | hit rate 6% among 47,000 | AID 1347074; in the data active = z-score above about 3, passing the limit was not always enough;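 note: plate controls were vehicle for no effect and no enzyme for full effect; higher signal means more uncleaved substrate so more Dicer inhibition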
# Starred values were filed as active, the others as inactive; ! = repeats disagree.
SMILES,Dicer inh
COC(=O)c1ccc([C@@H]2Nc3c(F)cccc3[C@@H]3C=CC[C@@H]32)cc1,-2
COc1cc(C(=O)c2cc(Cl)ccc2N)ccc1O,3.8*
CCOC(=O)c1sc2nc(C)cc(C)c2c1N(C(C)=O)C(C)=O,3.4*
COC(=O)CCC(=O)c1ccn(S(=O)(=O)c2ccccc2)c1,0.73
O=C(Nc1ccccc1Sc1ncc([N+](=O)[O-])cc1C(F)(F)F)C1CC1,-1.9
CC(C)c1ccc(C(=O)CC2(O)C(=O)N(C)c3ccccc32)cc1 (stereo not given),1.7
CSc1ccc(-c2ncnn2-c2cccc(Cl)c2)cc1,0.28
Cn1c(-c2ccc(Br)cc2)cnc1NCc1ccc(F)cc1,3.1*
CSC1=NCCCN1C(=O)c1c(-c2ccccc2)noc1C,0.08
Cc1csc2sc(C(=O)N3CCOCC3)c(C)c12,-0.06
C=CCNc1nc2c(c(=O)[nH]c(=O)n2C)n1CCO,0.25
CC1C(c2ccccc2)OCCN1C(=O)CCC(=O)N1CCOC(c2ccccc2)C1C (stereo not given),5.6*
Cc1ccc(C)n1-c1cc([N+](=O)[O-])ccc1N1CCN(C(=O)N(C)C)CC1,0.36
C/C(=N\OC(=O)Nc1c(-c2c(Cl)cccc2Cl)noc1C)c1ccco1,1.7
O=C(CSc1n[nH]c(C(F)(F)F)n1)c1ccc(Cl)cc1,0.12
Cc1ccccc1NCc1c(C#N)c2ccccc2n1C,3.5*
Cc1ccc(C(=O)CC2(O)C(=O)Nc3ccc(C)cc32)c(C)c1 (stereo not given),-0.09
COc1cc(/C=N/NC(=O)c2sc(=S)n(C)c2N)ccc1O,3.8*
CC1=N/C(=C\c2cc(F)cc(F)c2)C(=O)O1,-0.66
O=C(CC(=O)c1ccccc1O)c1ccc(Cl)cc1,-1
COc1ccccc1N1CCN(Cc2ccc3ccccc3c2)CC1,1.9
Cc1sc2c(c1C)C(=O)/C(=C\Nc1ccccn1)S(=O)(=O)N2C,0.25
CCOc1cc(CNc2ncc(-c3ccc(Br)cc3)n2C)ccc1O,3.4*
Cc1ccc2oc(NC(=O)N3CCOCC3)cc(=O)c2c1,-0.18
Cc1nn2c(-c3cccc(NS(=O)(=O)c4ccc(Cl)cc4)c3)nnc2c2ccccc12,2.5
SMILES,Dicer inh
COC(=O)C1=C(C)NC2=C(C(=O)CC(C)(C)C2)C1c1ccccc1F (stereo not given),-1.2
CSc1ccc(/C=C/c2nc3n(n2)C=COc2ccccc2-3)cc1,1.1
O=C(c1ccc([N+](=O)[O-])cc1)N(c1cccc(Cl)c1)c1nc2ccccc2s1,-0.52
Cc1ccc(S(=O)(=O)Nc2nc3ccc(N)cc3s2)cc1,8*
CCSc1nnc2c(n1)OC(c1cc(Cl)ccc1OC(C)=O)N(C(C)=O)c1ccccc1-2 (stereo not given),-0.06
Cc1nn(-c2ccccc2)c2oc(=O)cc(-c3ccccc3)c12,-2.1
CCCCN1C(=O)C2(/C(=C(/O)c3ccc(Cl)cc3)C(=O)C(=O)N2CCCOC)c2ccccc21 (stereo not given),0.62
CCOc1cc(C2Nc3ccccc3NC3=C2C(=O)CC(c2ccccc2)C3)cc(Cl)c1O (stereo not given),1.1
CC(C)CNC1CC(=O)N(c2ccc(C(C)C)cc2)C1=O (stereo not given),-0.87
O=C(Nc1cc(Cl)cc(Cl)c1)N1CCCc2ccccc21,-0.22
CCOC(=O)c1c(NC(C)=O)sc(C(=O)CC)c1C,6.1*
CCOc1ccc(NC(=O)C(=O)c2cc(Br)ccc2NC(C)=O)cc1,0.71
Cc1[nH]nc(Nc2ccc(C(C)C)cc2)c1[N+](=O)[O-],0.47
CCOC(=O)c1cnn2c(C)cc(-c3ccc(F)cc3)nc12,-0.57
CCCC(=O)Nc1sc2c(c1C(=O)OC)CCC2,0.71
Cn1c(=O)c2c(nc(NCCc3ccc(O)cc3)n2C)n(C)c1=O,-1.2
CNS(=O)(=O)c1cc(Cl)ccc1I,-0.55
O=C1CC(c2ccccc2)CC2=C1C(c1ccco1)n1ncnc1N2 (stereo not given),3.9*
N#Cc1cccnc1Oc1ccc(Cl)cc1Cl,0.28
Cc1ccccc1-c1nc2ccccc2[nH]1,4.5
O=C(CSc1n[nH]c(=O)n1C1CC1)c1ccc(N2CCOCC2)cc1,-0.51
COc1cccc(C2C(C#N)=C3N=C(N)c4ccccc4N3C3=C2C(=O)CC(C)(C)C3)c1OC (stereo not given),0.02
CS(=O)(=NC(=S)Nc1ccc(Br)cc1)c1ccccc1 (stereo not given),2.1
COc1c(Br)cc([N+](=O)[O-])c(OC)c1C(=O)NC(=O)Nc1c(Cl)cc([N+](=O)[O-])cc1Cl,1.1
Cc1cccc(Nc2ncncc2C#N)c1C,3.7*
Cc1cc(NC(=O)c2ccc3c(c2)OCCO3)no1,4.2*
COc1ccc(C2Nc3c(C)cccc3-c3cc(C)nn32)cc1OC (stereo not given),-0.04
COc1cc(/C=N/c2nccs2)ccc1O,3.1*
Cc1nc(S(=O)(=O)N2CCC(NC(=O)c3ccccc3)CC2)cn1C,2
C#CCN1C(=O)C(O)(CC(=O)c2cccc3ccccc23)c2ccccc21 (stereo not given),0.17

# Compound activity from PubChem.
